HCV inhibitor = HCV inhibition. hit rate 3.4% among 340,000. Potency, µM (doses to about 41.8 µM), usual class: inhibitors. Huh7.5.1 HCVcc-Cre infection, luciferase reporter, 44 h; active means well fitted inhibition curve with a large enough effect; inconclusive means small, poorly fitted or top-dose-only effect, or another doubt; inactive means no such curve, though single readings can be large or run the other way
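Cells seeded at 1,000/well and cultured 4 h, then compounds added followed by HCVcc-Cre virus (~0.5 moi). After 44 h further culture, luciferase substrate was added, plates held 15 min at room temperature, and luminescence read for 15 sec.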
Vaccinia mCherry = vaccinia inhibition (mCherry reporter) | Potency, µM (top dose mostly 36.5 µM), most hits filed as inhibitors | hit rate 0.63% among 310,000 | Vaccinia virus mCherry reporter infection, fluorescence; calls by dose curve; tested in A549 cells; further: nearly all actives have a fitted effect of over 35% in size
HCMV antiviral = human cytomegalovirus inhibition; activity change, negative = inhibition, % at 57.5 µM; AID 1259415; HFF cells, HCMV-luciferase reporter, 72 h; stronger effect = lower value; hit rate 4.5% among 410,000; in the data active means activity change below about -60%; inconclusive means no clear call, values can overlap the other calls; inactive means above about -39%
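Two compound doses tested in HFFs infected with HCMV-luciferase, MOI 1 PFU/cell, 72 h at 37C. Lysate luminescence read with OneGlo; data normalized against buffer-only and 10uM Salinomycin inhibitor controls.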
VACV Venus inh = vaccinia inhibition (Venus reporter) | Vaccinia virus Venus reporter expression, fluorescence | Potency, µM (highest dose often 36.5 µM), usual class: inhibitors | hit rate 0.46% among 330,000 | AID 720580; calls by dose curve; tested in A549 cells; further: nearly all actives have a fitted effect of over 30% in size
FMDV inh = foot and mouth disease virus antiviral activity; FMDV antiviral cell-based qHTS; Potency, µM (highest dose often 57.9 µM), most hits filed as inhibitors; hit rate 1.2% among 410,000; calls by dose curve; tested in HEK293T cells; further: read-out not given here; nearly all actives have a fitted effect of over 45% in size
Of the large screens only hits and unclear results are named; the others gave an inactive call; ! = not active in a repeat. Most compounds without a hit are left out; they make up all but 7.3% or so of the library.

Cc1cc(C(=O)Cn2nc(C(=O)O)c3ccccc3c2=O)c(C)n1-c1ccc(OC(F)F)cc1	HCV inhibitor inconclusive, HCMV antiviral -65.9
Cc1ccccc1OCC(O)CNC1CCC(NCC(O)COc2ccccc2C)CC1 (centres undefined)	HCV inhibitor inconclusive, Vaccinia mCherry 3.2µM, HCMV antiviral -100, VACV Venus inh 10µM, FMDV inh inconclusive
O=C(Nc1ccc(NC(=O)c2cccs2)cc1)c1ccc(Cl)cc1	none (no result: HCV inhibitor)
CCCCC1Cc2[nH][nH]c(=O)c2C(c2ccc(F)cc2)O1 (centres undefined)	none (no result: HCV inhibitor)
Cc1ccc(NC(=O)c2c3c(nc4ccccc24)CCC3)cc1	none
COc1cc(-n2nnnc2SCC(=O)N2CCN(c3ccc(F)cc3)CC2)c(OC)cc1Cl	HCV inhibitor 11.2µM, FMDV inh inconclusive
COC(=O)c1ccc(-n2c(C)cc(C(=O)CSc3cccc[n+]3[O-])c2C)cc1	HCMV antiviral inconclusive (no result: Vaccinia mCherry, VACV Venus inh)
O=C(NC1CCCN(Cc2ccc(Cl)cc2)C1)c1cccc(N2CCCC2=O)c1 (centres undefined)	none
CC(C)C1CCN(C(=O)C2CCC(=O)N(CCc3ccc(Cl)cc3)C2)CC1 (centres undefined)	HCV inhibitor inconclusive, HCMV antiviral -63.9, FMDV inh inconclusive
C[C@H](CO)N1C[C@H](C)[C@@H](CN(C)S(=O)(=O)c2ccc(F)cc2)Oc2ccc(NC(=O)C3CCCCC3)cc2C1=O	none
CCOc1ccc(/C=C2\C(=O)c3ccccc3OC2c2ccccc2)cc1 (centres undefined)	HCMV antiviral -99.0 (no result: Vaccinia mCherry, VACV Venus inh)
CC(=O)CC1(OC(C)=O)C(=O)N(C)c2ccccc21 (centres undefined)	HCMV antiviral -64.3
CC(=O)c1ccc(N2C(=O)N(Cc3cc(C)ccc3C)c3ccccc3S2(=O)=O)cc1	HCMV antiviral inconclusive (no result: HCV inhibitor)
CCn1c(=O)n(CC)c2cc(N3CCCC3)c(NC(=O)c3ccccc3C)cc21	HCV inhibitor inconclusive, FMDV inh inconclusive (no result: Vaccinia mCherry, VACV Venus inh)
COc1c2ccoc2nc2c(OC)c(OCC(OC(C)=O)C(C)(C)O)ccc12 (centres undefined)	none
COC(=O)[C@@H]1CCCN1Cc1ccc2c(c1)CN(Cc1ccccc1F)CCO2	none (no result: HCV inhibitor, HCMV antiviral)
COCCNC(=O)c1cc(-c2ccccc2)n(CC2CC(c3ccc(OC)cc3)=NO2)n1 (centres undefined)	none
Cc1ccc2c(c1)S/C(=C/c1ccc[n+](CCO)c1)N2C	HCV inhibitor 1.58µM, HCMV antiviral -95.1, FMDV inh inconclusive
C/C(Cl)=C\Cn1c(N2CCCC2)nc2c1c(=O)[nH]c(=O)n2C	HCMV antiviral -89 (no result: Vaccinia mCherry)
O=[N+]([O-])c1c(Nc2ccc(O)cc2)cc(Cl)c2nonc12	HCV inhibitor 7.1µM, Vaccinia mCherry inconclusive, HCMV antiviral -100, VACV Venus inh inconclusive, FMDV inh 22µM
Cc1ccc(N(C)S(=O)(=O)c2ccc3[nH]c(=O)ccc3c2)cc1	none (no result: HCV inhibitor)
O=C(Cn1c(SCCOc2ccccc2Cl)nc2ccccc21)N1CCOCC1	none (no result: HCV inhibitor)
Cc1nn(C)c(C)c1NC(=O)COc1ccc(F)cc1Br	HCV inhibitor inconclusive, FMDV inh inconclusive
Cc1cc(OCC(=O)Nc2ccncc2)ccc1Br	HCMV antiviral -90.1, VACV Venus inh inconclusive, FMDV inh inconclusive (no result: Vaccinia mCherry)
COc1ccc2c(C)c(CCC(=O)NCc3ccc(Cl)cc3)c(=O)oc2c1C	none (no result: HCV inhibitor)
CC(C)(C)NCC(O)COc1ccccc1C1CCCC1 (centres undefined)	HCV inhibitor inconclusive, HCMV antiviral -78, VACV Venus inh inconclusive
CC(=O)Nc1ccc(OCC(O)Cn2c3ccccc3c3ccccc32)c(C)c1 (centres undefined)	HCV inhibitor inconclusive, Vaccinia mCherry inconclusive, HCMV antiviral -61, VACV Venus inh inconclusive, FMDV inh 22µM
CCCn1cnc2c(Sc3c([N+](=O)[O-])ncn3C)nc(N)nc21	Vaccinia mCherry inconclusive, VACV Venus inh inconclusive, FMDV inh inconclusive
O=C(Nc1ccc(Oc2ccccc2)cc1)c1cnc2n(c1=O)CCS2	HCV inhibitor inconclusive, Vaccinia mCherry inconclusive, HCMV antiviral -86, FMDV inh inconclusive
CC(=NNC(=S)N1CCCCC1)c1ccccn1	Vaccinia mCherry 4.5µM, HCMV antiviral -98, VACV Venus inh 10µM, FMDV inh inconclusive (no result: HCV inhibitor)
CC1CCc2c(sc(NC(=O)CCCOc3ccc(C(C)(C)C)cc3)c2C(N)=O)C1 (centres undefined)	none (no result: HCV inhibitor)
Cc1cc(C)cc(NC(=O)CSc2nc(=O)n(CCCN3CCOCC3)c3c2CCCC3)c1	HCV inhibitor inconclusive
CCOC(=O)c1cnc2oc3ccccc3n2c1=O	none
O=C(CN1C(=O)c2ccccc2S1(=O)=O)NC(Nc1ccccc1F)C(Cl)(Cl)Cl (centres undefined)	HCMV antiviral -104.7
O=C1CCCC2=C1C(c1ccccc1)NC(=S)N2 (centres undefined)	HCMV antiviral -103.4
CC(=O)N/C(=C\c1ccccc1)C(=O)OCC(=O)NC1CCCC1	none
COC(=O)COc1cccc(NC(=O)C(c2ccccc2)c2ccccc2)c1	none
CCNC(=S)N1CCN(c2ccccn2)CC1	none
CCOc1ccc(CCNC(=O)CCNC(=O)c2ccc(Br)cc2)cc1OCC	none (no result: Vaccinia mCherry, HCMV antiviral, VACV Venus inh)
CCc1cc2c(NCc3ccccc3)nc(C)nc2s1	HCV inhibitor 7.9µM, HCMV antiviral -84, FMDV inh inconclusive (no result: Vaccinia mCherry, VACV Venus inh)
Cn1c2ccccc2c(=O)c2c(=O)n(C3CCCCC3)c(-c3ccco3)nc21	HCV inhibitor inconclusive, HCMV antiviral -63
O=C(Nc1cc(Cl)ccc1Cl)C1(c2cccs2)CCOCC1	none (no result: HCV inhibitor)
Cn1c(CN2CCCC2)nc2cc(NC(=O)Nc3ccccc3)ccc21	none (no result: FMDV inh)
CC1=Nc2cc(C(=O)NCc3ccccc3Cl)ccc2Sc2c(C)ccc(C)c21	Vaccinia mCherry inconclusive, HCMV antiviral -90 (no result: HCV inhibitor)
Cc1cccc(C(=S)N2CCOCC2)n1	none (no result: Vaccinia mCherry, VACV Venus inh)
COc1cccc(C(c2nnnn2Cc2ccco2)N2CCN(c3cccc(C)c3C)CC2)c1OC (centres undefined)	HCV inhibitor 11µM, Vaccinia mCherry inconclusive, VACV Venus inh inconclusive
Cc1ccc(C)c(NC(=S)NCCSc2ccc(Cl)cc2)c1	HCV inhibitor inconclusive
COc1ccc(S(=O)(=O)N2CCN(C(=O)c3ccco3)CC2)cc1C(C)(C)C	none (no result: Vaccinia mCherry, VACV Venus inh)
C=CCn1c(-c2ccc(Cl)cc2)cnc1SC(C)C(=O)NC(N)=O (centres undefined)	HCV inhibitor inconclusive, HCMV antiviral -73.8, FMDV inh inconclusive
Cc1ccc(S(=O)c2ccc([N+](=O)[O-])c3nonc23)cc1 (centres undefined)	Vaccinia mCherry inconclusive, HCMV antiviral -95.0, FMDV inh inconclusive (no result: HCV inhibitor)
Cc1nc(N2CCOCC2)nc(N2CCCCC2C)c1[N+](=O)[O-] (centres undefined)	HCV inhibitor inconclusive (no result: Vaccinia mCherry, VACV Venus inh)
CC(CNC(=O)CCCn1c(=O)c2cccn2c2cccnc21)c1ccccc1 (centres undefined)	HCMV antiviral -69.2! (no result: HCV inhibitor)
CC(NC(=O)CN1C(=O)NC2(CCCCCC2)C1=O)c1ccccc1 (centres undefined)	HCV inhibitor inconclusive, HCMV antiviral -61
Cc1cc(C)n2nc(SCC(=O)N3CC(C)CC(C)C3)nc2n1 (centres undefined)	HCMV antiviral -65.1
O=C1C(=O)N(CNc2cccnc2)c2ccccc21	none
CC(C)N(Cc1nc(-c2ccc(Cl)cc2)no1)C(=O)c1ccco1	FMDV inh inconclusive (no result: HCV inhibitor)
Cn1c(SCc2cccc(F)c2)nc2c([nH]c3ccccc32)c1=O	Vaccinia mCherry inconclusive, VACV Venus inh inconclusive (no result: HCV inhibitor)
CN(C(=O)COc1ccccc1C(=O)Nc1ccccc1)c1ccccc1	none (no result: HCV inhibitor, HCMV antiviral, FMDV inh)
Cc1[nH]c2ccc(Br)cc2c1CCNC(=O)c1cc2ccccc2oc1=O	none (no result: HCV inhibitor)
Nc1cccc(-c2nc3cc(S(=O)(=O)c4ccc5oc(-c6cccc(N)c6)nc5c4)ccc3o2)c1	HCMV antiviral -83 (no result: Vaccinia mCherry, VACV Venus inh)
COc1ccc(CC(=O)NNS(=O)(=O)c2ccc(F)cc2)cc1	none
